# Laboratory results as given in PubChem BioAssay (NCATS).
# Inconclusive results are not listed. Entries that show only a call come without a potency. Calls of active or inactive are those of the source. Unless noted, the call rests on the fitted dose curve; in most records, active means well fitted curve in the direction sought with a large enough effect; inconclusive means small, poorly fitted or top-dose-only effect, or another doubt; inactive means no such curve, though single readings can be large; an effect the other way counts as inactive or inconclusive.
# How the values were obtained:
# [1] = biological target: Calcium and integrin-binding protein 1 (Homo sapiens) (UniProt Q99828); assay: Validation qHTS for Identification of Calcium Integrin Binding protein 1 (CIB1) Competitor (AID 1508618); details: CIB1-GST / FITC-alphaIIb peptide fluorescence polarization; series mostly up to 114 µM
# How it was run: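 Displacement of FITC-alphaIIb peptide (100 nM) from CIB1-GST (1 uM) is monitored by polarization in quantitative HTS format; buffer carries 5 mM CaCl2 and 125 mM NaCl at pH 7.4, incubations are at room temperature.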
# [2] = biological target: Cytochrome P450 2C9 (Homo sapiens) (UniProt P11712); assay: Cytochrome P450 family 2 subfamily C member 9 (CYP2C9) small molecule antagonists: luciferase biochemical (cell-free) qHTS assay (AID 1645842; active means well fitted curve in the direction sought with a large enough effect in the repeat runs; an effect the other way counts as inactive or inconclusive; further: nearly all actives have a fitted effect of over 55% in size; further: potency means the concentration at half of the fitted maximal effect); details: P450-Glo CYP2C9 enzyme assay, luciferin luminescence; series mostly up to 57.4 µM
# How it was run: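 Luminescence, after 20 min with luciferin detection reagent, reflected CYP2C9 turnover during a 1 h NADPH-driven reaction at 37C. Enzyme-substrate mix contained 0.4% bovine serum albumin and was preincubated with compound 10 min at room temperature.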
# Papain (Carica papaya) = Papain (Carica papaya) (UniProt P00784); assay: Primary qHTS assay for inhibitors of the protease papain (AID 1645873); details: papain Z-FR-AMC cleavage, AMC fluorescence; series mostly up to 49.8 µM;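 further: papain turnover of Z-FR-AMC read as the AMC fluorescence gain over 10 min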; further: potency means the concentration at half of the fitted maximal effect
# [3] = Primary qHTS for inhibitors of nuclear receptor binding SET domain protein 2 (NSD2) in an isogenic RCH-ACV NSD2 p.E1099K mutant (9B) (AID 1645876); details: RCH-ACV NSD2 E1099K (9B) viability, CellTiter-Glo, 72 h; series mostly up to 44.9 µM; further: nearly all actives have a fitted effect of over 70% in size; further: potency means the concentration at half of the fitted maximal effect
# [4] = Primary qHTS for inhibitors of nuclear receptor binding SET domain protein 2 (NSD2) in an RCH-ACV wild type WT cells (2C) (AID 1645877); details: RCH-ACV (leukaemia line) NSD2 WT (2C) viability, CellTiter-Glo, 72 h; series mostly up to 44.9 µM; further: nearly all actives have a fitted effect of over 70% in size; further: potency means the concentration at half of the fitted maximal effect
# [5] = biological target: Calcium and integrin-binding protein 1 (Homo sapiens) (UniProt Q99828); assay: Primary qHTS for Identification of Calcium Integrin Binding Protein 1 (CIB1) Competitor (AID 1508620); details: CIB1-GST / FITC-alphaIIb peptide fluorescence polarization; series mostly up to 114 µM;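 further: GST tagged CIB1 binding a fluorescein labelled alphaIIb integrin peptide tracer; top concentration of the series differs between compounds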
# How it was run: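 CIB1-GST (1 uM final) and compound incubated 15 min at room temperature before adding FITC-alphaIIb peptide tracer (100 nM final). Competition for binding read by fluorescence polarization (ex 480, em 540) after another 15 min at room temperature.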
# [6] = biological target: Cytochrome P450 2D6 (Homo sapiens) (UniProt P10635); assay: Cytochrome P450 family 2 subfamily D member 6 (CYP2D6) small molecule antagonists: luciferase biochemical (cell-free) qHTS assay (AID 1645840; active means well fitted curve in the direction sought with a large enough effect in the repeat runs; an effect the other way counts as inactive or inconclusive; further: nearly all actives have a fitted effect of over 55% in size; further: potency means the concentration at half of the fitted maximal effect); details: P450-Glo CYP2D6 enzyme, luciferin luminescence, 1 h; series mostly up to 57.4 µM
# How it was run: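 P450-Glo luminescent screen: recombinant CYP2D6 enzyme–proluciferin substrate mix preincubated with compound 10 min at room temperature, then NADPH regeneration added for 1 h at room temperature. Detection reagent added for 20 min; luciferin light read as relative luminescence units.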
# [7] = Primary qHTS for inhibitors of La Crosse Virus (LACV) - induced cell death in SH-SY5Y cells (AID 1508616); details: SH-SY5Y LACV cytopathicity rescue, ATP luminescence, 6 d; series mostly up to 9.63 µM;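 further: top concentration of the series differs between compounds; higher means more rescue of cells from virus-induced death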
# How it was run: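 Readout was luminescence from ATPLite 1step added after a 6-day LACV infection (0.01 MOI) of SH-SY5Y cells that had received pin-transferred compound 24 hr after seeding.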
# [8] = A High-Content qHTS Against Drug Library for the Identification of Small Molecules that Inhibit DYT1 Early Onset Primary Dystonia-Associated Cell Pathology (AID 1645839; calls by dose curve); details: HEK293 Flp-In EGFP-delE TorsinA, punctate imaging, 48 h; series mostly up to 46.1 µM
# How it was run: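 In this high-content image screen, delE TorsinA mislocalization in inducible Flp-In 293 cells is scored as %pathology, with cell count serving as the counterscreen. Compound exposure lasts 48 h under tetracycline induction in reduced-serum medium.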
# [9] = Primary qHTS for small molecule stabilizers of the endoplasmic reticulum resident proteome: Secreted ER Calcium Modulated Protein (SERCaMP) assay (AID 1508630); details: SH-SY5Y GLuc-SERCaMP (Gaussia luciferase released on ER calcium loss) secretion, thapsigargin, luminescence; series mostly up to 38.4 µM
# How it was run: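 GLuc-SERCaMP-expressing SH-SY5Y cells, pretreated 16 h with compound, are challenged with thapsigargin to empty ER calcium stores; after 4 h, coelenterazine is added directly to the medium and luminescence is imaged.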
# [10] = Counterscreen qHTS for small molecule stabilizers of the endoplasmic reticulum resident proteome: GLuc-NoTag assay (AID 1508627); details: Gaussia luciferase NoTag secretion counterscreen, luminescence, thapsigargin 100 nM for final 4 h; series mostly up to 76.4 µM; further: potency means the concentration at half of the fitted maximal effect
# How it was run: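 Luminescence of Gaussia luciferase secreted into the medium (coelenterazine, 0.07x final, unlysed cells) was the read-out. Human SH-SY5Y neuroblastoma cells constitutively secreting untagged GLuc received compound for 19 h, then 100 nM thapsigargin for 4 h.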
# [11] = Confirmatory qHTS for small molecule stabilizers of the endoplasmic reticulum resident proteome: Secreted ER Calcium Modulated Protein (SERCaMP) assay (AID 1508628); details: SERCaMP secreted luciferase ER calcium/proteostasis reporter; series mostly up to 76.3 µM;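 further: SH-SY5Y cells given compound 16 h then thapsigargin 100 nM for 4 h; nearly all actives have a fitted effect of over 40% in size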
# How it was run: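 We seeded SH-SY5Y-GLuc-SERCaMP cells, added compounds (three concentrations in the primary run, eleven up to 76.6 uM in confirmation), incubated 16 h, depleted ER calcium with thapsigargin, and read luciferase 4 h later.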
# Cytochrome P450 2C9 (Homo sapiens), sequence (P11712 whole entry, looked up): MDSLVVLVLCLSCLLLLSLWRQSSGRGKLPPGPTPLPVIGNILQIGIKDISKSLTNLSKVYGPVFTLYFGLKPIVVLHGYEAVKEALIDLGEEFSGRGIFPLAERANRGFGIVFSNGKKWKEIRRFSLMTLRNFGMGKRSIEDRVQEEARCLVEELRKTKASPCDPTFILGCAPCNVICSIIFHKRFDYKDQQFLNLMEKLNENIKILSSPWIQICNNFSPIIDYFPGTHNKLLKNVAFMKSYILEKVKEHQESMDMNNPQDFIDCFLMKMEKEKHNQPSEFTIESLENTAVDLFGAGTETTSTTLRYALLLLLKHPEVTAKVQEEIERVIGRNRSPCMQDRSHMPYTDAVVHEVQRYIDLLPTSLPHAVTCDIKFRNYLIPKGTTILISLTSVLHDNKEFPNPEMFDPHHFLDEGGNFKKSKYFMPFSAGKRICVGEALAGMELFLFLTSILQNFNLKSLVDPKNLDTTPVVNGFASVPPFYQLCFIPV
# Calcium and integrin-binding protein 1 (Homo sapiens), sequence (Q99828 whole entry, looked up): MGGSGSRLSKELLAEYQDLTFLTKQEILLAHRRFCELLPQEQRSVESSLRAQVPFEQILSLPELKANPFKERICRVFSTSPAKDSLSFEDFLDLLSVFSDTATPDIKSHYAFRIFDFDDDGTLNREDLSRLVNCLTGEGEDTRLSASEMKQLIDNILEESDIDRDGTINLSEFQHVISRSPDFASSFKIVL
# Cytochrome P450 2D6 (Homo sapiens), sequence (P10635 whole entry, looked up): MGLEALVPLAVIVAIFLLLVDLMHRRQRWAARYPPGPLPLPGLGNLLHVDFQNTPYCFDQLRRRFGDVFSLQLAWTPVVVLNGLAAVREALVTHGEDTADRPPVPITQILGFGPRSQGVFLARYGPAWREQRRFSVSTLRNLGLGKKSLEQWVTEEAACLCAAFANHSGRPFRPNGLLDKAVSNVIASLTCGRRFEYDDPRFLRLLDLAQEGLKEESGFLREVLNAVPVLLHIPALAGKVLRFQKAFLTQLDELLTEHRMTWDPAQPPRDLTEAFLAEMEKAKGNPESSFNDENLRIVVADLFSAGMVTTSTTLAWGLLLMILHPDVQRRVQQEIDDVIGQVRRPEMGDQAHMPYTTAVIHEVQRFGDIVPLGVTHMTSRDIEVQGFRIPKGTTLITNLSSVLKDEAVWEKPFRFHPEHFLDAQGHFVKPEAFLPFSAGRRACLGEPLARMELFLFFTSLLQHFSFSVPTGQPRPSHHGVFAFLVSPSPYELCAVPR
# Papain (Carica papaya), sequence (P00784 whole entry, looked up, the tested form may be a part): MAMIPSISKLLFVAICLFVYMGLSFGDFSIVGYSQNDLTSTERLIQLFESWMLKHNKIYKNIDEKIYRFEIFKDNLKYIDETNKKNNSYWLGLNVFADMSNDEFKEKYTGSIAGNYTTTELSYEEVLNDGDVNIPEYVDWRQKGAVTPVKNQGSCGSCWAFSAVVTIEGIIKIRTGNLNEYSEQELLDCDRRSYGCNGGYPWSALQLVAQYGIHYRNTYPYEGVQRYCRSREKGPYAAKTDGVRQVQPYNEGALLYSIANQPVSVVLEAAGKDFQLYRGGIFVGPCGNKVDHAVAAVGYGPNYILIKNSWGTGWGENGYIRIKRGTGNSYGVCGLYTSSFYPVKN
smiles,measurement,setting,value
CCN(CC)CCCCNc1ncc2cc(-c3c(Cl)cccc3Cl)c(NC(=O)NC(C)(C)C)nc2n1,outcome,[1],inactive
same,Potency,[2],19 µM (active)
same,Potency,Papain (Carica papaya),28.2 µM (active)
same,Potency,[3],1.45 µM (active)
same,Potency,[4],3.65 µM (active)
COC(=O)C1=C(C)NC(C)=C(C(=O)OC)C1c1cccc(NC(=O)NCCCN2CCC(c3cccc(OC)c3)CC2)c1,outcome,[1],inactive
same,Potency,[5],inactive
same,Potency,[6],4.25 µM (active)
same,Potency,[2],1.69 µM (active)
same,Potency,Papain (Carica papaya),inactive
same,Potency,[3],4.59 µM (active)
CC(C)(NS(=O)(=O)c1ccc(Oc2ccc(F)cc2)cc1)C(=O)NO,outcome,[1],inactive
same,Potency,Papain (Carica papaya),inactive
CCCCCCCCCCCCCCCCCC(=O)O,Potency,[7],inactive
same,Potency,[8],inactive
same,Potency,[3],inactive
same,Potency,[4],inactive
COCCOc1cc2ncnc(Cl)c2cc1OCCOC,outcome,[1],inactive
same,Potency,Papain (Carica papaya),inactive
O=C(Nc1ccc2c(c1)CCN(Cc1ncn[nH]1)C2)c1ccccc1-c1ccc(C(F)(F)F)cc1,outcome,[1],inactive
same,Potency,[5],inactive
same,Potency,[6],0.12 µM (active)
same,Potency,[2],10.7 µM (active)
same,Potency,Papain (Carica papaya),inactive
same,Potency,[3],inactive
O=[N+]([O-])c1ccc(CNc2nc(NCc3cccc(C(F)(F)F)c3)nc3nc[nH]c23)cc1,outcome,[1],inactive
same,Potency,[2],1.07 µM (active)
same,Potency,Papain (Carica papaya),inactive
CN(C)[C@@H]1C(=O)C(C(=O)NCN2CCCC2)=C(O)[C@@]2(O)C(=O)C3=C(O)c4c(O)cccc4[C@@](C)(O)C3C[C@@H]12 (stereo partly drawn),Potency,[7],inactive
same,Potency,[8],inactive
same,Potency,[2],inactive
Nc1nc2ccc([N+](=O)[O-])cc2s1,Potency,[7],inactive
same,Potency,[8],inactive
same,Potency,[3],21.7 µM (active)
O=C1NC(O)=NC1(c1ccccc1)c1ccccc1,outcome,[1],inactive
same,Potency,[6],inactive
same,Potency,Papain (Carica papaya),inactive
Nc1ccn([C@H]2O[C@H](CO)[C@@H](O)C2(F)F)c(=O)n1,outcome,[1],inactive
same,Potency,Papain (Carica papaya),inactive
CCCCCCCC/C=C/C(=O)O,Potency,[5],inactive
same,Potency,[9],inactive
same,Potency,[8],inactive
same,Potency,[6],inactive
same,Potency,[2],inactive
CN[C@H](CC(C)C)C(=O)N[C@H]1C(=O)N[C@@H](CC(N)=O)C(=O)N[C@H]2C(=O)N[C@H]3C(=O)N[C@H](C(=O)N[C@H](C(=O)O)c4cc(O)cc(O)c4-c4cc3ccc4O)[C@H](O)c3ccc(c(Cl)c3)Oc3cc2cc(c3O[C@@H]2O[C@H](CO)[C@@H](O)[C@H](O)[C@H]2O[C@H]2C[C@](C)(N)[C@H](O)[C@H](C)O2)Oc2ccc(cc2Cl)[C@H]1O,outcome,[1],inactive
same,Potency,Papain (Carica papaya),inactive
same,Potency,[3],inactive
CC[C@H]1OC(=O)[C@H](C)[C@@H](O[C@H]2C[C@@](C)(OC)[C@@H](O)[C@H](C)O2)[C@H](C)[C@@H](O[C@@H]2O[C@H](C)C[C@H](NC)[C@H]2O)[C@](C)(O)C[C@@H](C)CN(C)[C@H](C)[C@@H](O)[C@]1(C)O,outcome,[1],inactive
same,Potency,Papain (Carica papaya),inactive
CC1(C)[C@@H](O[C@H]2O[C@H](C(=O)O)[C@@H](O)[C@H](O)[C@H]2O[C@@H]2O[C@H](C(=O)O)[C@@H](O)[C@H](O)[C@H]2O)CC[C@]2(C)[C@H]3C(=O)C=C4[C@@H]5C[C@@](C)(C(=O)O)CC[C@]5(C)CC[C@@]4(C)[C@]3(C)CC[C@@H]12,Potency,[5],inactive
same,Potency,[3],inactive
COc1cc(NC(C)CCCN)c2ncccc2c1 (stereo not drawn),Potency,[5],inactive
same,Potency,[10],44.7 µM (active)
same,Potency,[11],inactive
same,Potency,[3],6.68 µM (active)
Nc1nc2ccc(Cl)cc2n2c(-c3ccccc3)nnc12,outcome,[1],inactive
same,Potency,Papain (Carica papaya),inactive
Cc1cn([C@H]2CC(N=[N+]=[N-])[C@@H](CO)O2)c(=O)[nH]c1=O (stereo partly drawn),outcome,[1],inactive
same,Potency,Papain (Carica papaya),inactive
CCNC(=O)[C@H]1O[C@@H](n2cnc3c(N)nc(NCCc4ccc(CCC(=O)O)cc4)nc32)[C@H](O)C1O (stereo partly drawn),outcome,[1],inactive
same,Potency,Papain (Carica papaya),inactive
Nc1nc(OCC2CCCCC2)c2[nH]cnc2n1,outcome,[1],inactive
same,Potency,Papain (Carica papaya),inactive
